Assay results published in PubChem BioAssay.
Active and inactive are the calls of the source. No rule for the calls is given here.

Molecular target: Pantothenate synthetase (Mycobacterium tuberculosis (strain ATCC 25618 / H37Rv)) (UniProt P9WIL5)
Assay: Recombinant Mtb pantothenate synthetase (PanC) inhibitors, coupled enzyme, confirmatory (AID 375);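 also: 0% = full reaction with vehicle and 100% = no enzyme background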
Conditions: coupled enzyme assay; at 10 µM, hits give high values

Chain of Pantothenate synthetase (Mycobacterium tuberculosis (strain ATCC 25618 / H37Rv)) (P9WIL5 whole entry, looked up): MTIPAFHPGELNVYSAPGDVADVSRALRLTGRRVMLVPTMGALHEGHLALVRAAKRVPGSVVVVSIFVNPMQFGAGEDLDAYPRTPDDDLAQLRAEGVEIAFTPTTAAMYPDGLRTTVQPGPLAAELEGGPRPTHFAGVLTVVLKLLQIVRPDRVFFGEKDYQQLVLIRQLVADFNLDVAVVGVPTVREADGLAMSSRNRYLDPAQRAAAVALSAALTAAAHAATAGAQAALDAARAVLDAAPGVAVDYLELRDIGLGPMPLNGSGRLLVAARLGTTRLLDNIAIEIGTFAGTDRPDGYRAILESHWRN

Row | Structure (SMILES) | inhibition
1 | COc1ccc(S(=O)(=O)Nc2ccccc2SC)cc1C | 0% (inactive)
2 | CC(C)Cn1c(=O)c(C(=O)Nc2ccccc2S(N)(=O)=O)c(O)c2ccccc21 | 0% (inactive)
3 | S=c1[nH]nc(-c2ccco2)n1-c1cccc2ccccc12 | 0% (inactive)
4 | O=C(O)C1CCCN(S(=O)(=O)c2ccc(Cl)s2)C1 (stereo not given) | 2% (inactive)
5 | COc1ccc(C)cc1NC(=O)c1nnn(Cc2cccc(F)c2)c1N | 13% (inactive)
6 | CCOC(=O)N1CCN(C(=O)c2ccc3c(SCC(=O)O)c4c(nc3c2)CCCC4)CC1 | 0% (inactive)
7 | CCOCCCNCC(=O)N1CCN(S(=O)(=O)c2ccc(C)cc2)CC1 | 0% (inactive)
8 | COc1cc(OC)c(-c2nn3c(C4CCCCC4)nnc3s2)cc1OC | 0% (inactive)
9 | Cc1ccccc1-n1nnc2c(=O)oc3ccccc3c21 | 0% (inactive)
10 | O=C(O)c1ccc2c3c(ncnc13)-c1ccccc1C2=O | 1% (inactive)
11 | CCOc1ccc(C2CC(c3cccc(C)c3)n3ncnc3N2)cc1 (stereo not given) | 0% (inactive)
12 | CN(Cc1cccs1)c1ncnc2sccc12 | 0% (inactive)
13 | COCC(=O)Nc1sc2c(c1C(=O)OC)C(C(=O)OC)CC2 (stereo not given) | 0% (inactive)
14 | O=C(N1CCN(Cc2ccccc2)CC1)C12CC3CC(CC(C3)C1)C2 | 0% (inactive)
15 | COc1cccc(-n2c(CNc3ccc(F)cc3)nnc2SCC(N)=O)c1 | 0% (inactive)
16 | CC1CC(C)CN(c2nc3c(c(=O)[nH]c(=O)n3C)n2CCCSc2nc3ccccc3s2)C1 (stereo not given) | 7% (inactive)
17 | Cc1nccn1CCCN1C(=O)OC2(CCCCC2)C1(C)O (stereo not given) | 0% (inactive)
18 | CCOC(=O)c1c(C)n(OCc2ccccc2)c2ccc3c(no[n+]3[O-])c12 | 0% (inactive)
19 | CC(=O)N(C(C)=O)c1cccc2c(N(C(C)=O)C(C)=O)cccc12 | 1% (inactive)
20 | O=C(O)CCN(CCC(=O)O)c1nnc(SCc2ccccc2)s1 | 2% (inactive)

Row | Structure (SMILES) | inhibition
21 | O=C(CN1C(=O)CSC1=O)Nc1ccc(N2CCOCC2)cc1 | 7% (inactive)
22 | CC(C)Cn1c(N)c(C(=O)NCc2cccs2)c2nc3ccccc3nc21 | 1% (inactive)
23 | CC(=O)Nc1ccc(S(=O)(=O)N2CCC(c3nc4ccccc4[nH]3)CC2)cc1 | 0% (inactive)
24 | Cc1nn(-c2ccccc2)c(Cl)c1C(=O)NCC(=O)O | 0% (inactive)
25 | Cc1c(C#N)sc2nc(-c3ccccc3)nc(N3CCCC3)c12 | 0% (inactive)
26 | COc1ccc(OC)c(C(=O)c2coc3ccc(O)c(CN4CCOCC4)c23)c1 | 0% (inactive)
27 | COC(=O)CCC(=O)Nc1ccc(OC)cc1 | 0% (inactive)
28 | CCCCOCCCNC(=O)c1ccc(NC(C)=O)cc1 | 0% (inactive)
29 | O=C(CSc1ncnc2sc3c(c12)CCCCC3)NCc1ccco1 | 3% (inactive)
30 | Cc1cc(C(=O)NCc2ccc(S(N)(=O)=O)cc2)cs1 | 16% (inactive)
31 | CC(=O)NC1(C(F)(F)F)NC(=O)N(CC(C)C)C1=O (stereo not given) | 0% (inactive)
32 | COc1ccc(OCCCC(=O)Nc2nncs2)cc1 | 0% (inactive)
33 | O=C(NCc1ccc(Cl)cc1)c1ccc(COCC(F)(F)F)o1 | 0% (inactive)
34 | O=C(Nc1ccc(N2CCCCC2)cc1)c1ccc(F)cc1 | 0% (inactive)
35 | Cc1cc(C)n(-c2nc(C)nc3c2cnn3-c2ccccc2)n1 | 0% (inactive)
36 | Cc1ccc(C2C(C(=O)c3sc(C)nc3C)=C(O)C(=O)N2CCN(C)C)o1 (stereo not given) | 0% (inactive)
37 | COCCn1c(=NC(=O)CSC(C)=O)sc2cc(F)ccc21 | 12% (inactive)
38 | CCOC(=O)c1ccccc1NC1c2ccccc2C(=O)N1C1CCN(C(=O)OCC)CC1 (stereo not given) | 2% (inactive)
39 | Clc1cccc(Nc2c3c(nc4ncnn24)CCC3)c1 | 0% (inactive)
40 | Cc1ccc(NC(=O)COC(=O)c2ccn(C)n2)cc1 | 0% (inactive)
